Experiment [1] in a line: CCTE_Shafer_MEA_acute_per_network_burst_electrodes_number_mean: CCTE's Neural Acute Assay for Mean Number of Electrodes in a Network Burst, Shafer Lab (AID 2284021).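 Also: curves fitted for decreases only so hits reduce electrodes per burst.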 An outline of the steps: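 Readout: % change in mean electrodes active per network burst, post- vs pre-treatment, each well. Spikes detected at 8x rms noise after 300-5000 Hz band-pass; rat cortical cultures, DIV 13/15, compounds 0.03-40 uM, DMSO baseline.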

Experiment [2] is described as follows: CCTE_Shafer_MEA_acute_network_burst_percentage: CCTE's Neural Acute Assay for Percentage of Network Bursts, Shafer Lab (AID 2284022).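 Also: curves fitted for loss so actives lower network burst percentage.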 Put shortly: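 Rat cortical cultures, DIV 13/15; 20 min equilibration, 40 min baseline, compound 0.03-40 uM, 40 min recording, 37 C. Spikes: 300-5000 Hz band-pass, threshold 8x rms noise. Readout: % change in network-burst spike fraction; loss direction vs DMSO.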

Experiment [3] is described as follows: CCTE_Shafer_MEA_acute_cross_correlation_area: CCTE's Neural Acute Assay for Area of Cross Correlation, Shafer Lab (AID 2284024).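 Also: rat primary cortical neuron networks on 48-well MEA at DIV 13 or 15 with 40 min exposure; area under pooled inter-electrode spike cross-correlation near zero lag as percent change from own baseline; curves fitted for loss of cross-correlation area so actives lower synchrony.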 Put shortly:
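Rat cortical cultures, DIV 13/15, MEA; spikes detected at 8x rms noise (300-5000 Hz band-pass). Compound 0.03-40 uM, ≥3 wells each. Readout: % change in pooled inter-electrode cross-correlation area vs own baseline; DMSO negative control.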

Experiment [4] is described as follows: CCTE_Shafer_MEA_acute_synchrony_index: CCTE's Neural Acute Assay for Synchrony, Shafer Lab (AID 2284027).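 Also: network synchrony index of spontaneous spiking in primary rat cortical neurons on MEAs; fitted for loss of signal so actives lower synchrony relative to DMSO.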 An outline of the steps: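 Plates equilibrated 20 min at 37 C, baseline recorded 40 min, compound (0.03-40 uM) added, then 40 min more recorded. Cells: primary rat cortical neurons, DIV 13 or 15. Per-well synchrony index change analysed in negative direction against DMSO.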

The target of experiment [5] is Estrogen receptor (Homo sapiens) (UniProt P03372). In words: CCTE_Deisenroth_AIME_96WELL_LUC_Active: CCTE's 96-well Estrogen Receptor Transactivation Assay with AIME metabolic competence (ERTA luciferase; metabolism positive), Deisenroth Lab (AID 2284023; active = hit-call score of the fitted dose curve at least 0.9, where 1 is the maximum). Put shortly: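 Metabolism-positive mode: induced rat hepatic S9 in alginate microspheres conditions test solutions (0.002 - 200 uM, 10 points) for 2 hours. VM7Luc4E2 ER luciferase reporter cells then exposed 24 h; positive-direction fit against 17beta-estradiol, n=4 typical.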

The target is the same in experiment [6]. The experiment is described as follows: CCTE_Deisenroth_AIME_96WELL_LUC_Inactive: CCTE's 96-well Estrogen Receptor Transactivation Assay without AIME metabolic competence (ERTA luciferase; metabolism negative), Deisenroth Lab (AID 2284025; active = hit-call score of the fitted dose curve at least 0.9, where 1 is the maximum). Put shortly: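 Metabolism-negative arm: chemicals (0.002–200 uM, 10 points) incubated 2 h with alginate-water microspheres, then medium moved onto VM7Luc4E2 cells for 24 h luciferase read-out. Positive direction vs 17beta-estradiol; n≥4 experiments.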

Experiment [7] is described as follows: CCTE_Deisenroth_AIME_96WELL_CTox_Active: Cytotoxicity Assessment (CTOX) in CCTE's 96-well Estrogen Receptor Transactivation Assay with AIME metabolic competence (metabolism positive), Deisenroth Lab (AID 2284028; active = hit-call score of the fitted dose curve at least 0.9, where 1 is the maximum). Put shortly:
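Cytotoxicity in VM7Luc4E2 breast cells after 24 h exposure to medium from a 2 h metabolic pre-incubation with induced rat hepatic S9 in alginate microspheres; fluorescent live-cell protease readout, 10-point series 0.002–200 uM, n=4.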

The target in experiment [8] is Estrogen receptor (Homo sapiens) (UniProt P03372). The experiment is described as follows: CCTE_Deisenroth_AIME_384WELL_LUC_Active: CCTE's 384-well Estrogen Receptor Transactivation Assay with AIME metabolic competence (ERTA luciferase; metabolism positive), Deisenroth Lab (AID 2284030; active = hit-call score of the fitted dose curve at least 0.9, where 1 is the maximum). Put shortly:
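Readout: bioluminescent luciferase induction in VM7Luc4E2 cells 24 hour after receiving medium from a 2 h rat hepatic S9 (induced, alginate microsphere) metabolism step. Concentrations 0.002 - 200 uM; activity scaled to 17beta-estradiol positive control.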

Experiment [9] has the same target. The experiment is described as follows: CCTE_Deisenroth_AIME_384WELL_LUC_Inactive: CCTE's 384-well Estrogen Receptor Transactivation Assay without AIME metabolic competence (ERTA luciferase; metabolism negative), Deisenroth Lab (AID 2284038; active = hit-call score of the fitted dose curve at least 0.9, where 1 is the maximum;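 also: hits raise estrogen receptor luciferase signal so potencies reflect agonists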). An outline of the steps: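 VM7Luc4E2 ER transactivation, luciferase bioluminescence after 24 h, using medium pre-incubated 2 h with S9-free alginate microspheres. Concentrations 0.002–200 uM; gain of signal fitted relative to 17beta-estradiol.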

Experiment [10] is described as follows: CCTE_Deisenroth_AIME_384WELL_CTox_Inactive: Cytotoxicity Assessment (CTOX) in CCTE's 384-well Estrogen Receptor Transactivation Assay without AIME metabolic competence (metabolism negative), Deisenroth Lab (AID 2284039; active = hit-call score of the fitted dose curve at least 0.9, where 1 is the maximum;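 also: cell viability via live-cell protease substrate cleaved to fluorescent probe; loss of fluorescence signal means loss of viability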). An outline of the steps: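 Fluorescent protease-substrate viability readout after 24 h exposure of VM7Luc4E2 cells to conditioned medium. Chemicals (0.002–200 uM) first sat 2 h over alginate-water beads, no S9. Data fitted bidirectionally, loss of signal meaning viability loss.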

Experiment [11] has as its target Estrogen receptor (Homo sapiens) (UniProt P03372). The experiment is described as follows: CCTE_Deisenroth_AIME_384WELL_LUC_Shift: CCTE's 384-well Estrogen Receptor Transactivation Assay with AIME metabolic competence data shift (ERTA luciferase; difference in metabolism positive and negative), Deisenroth Lab (AID 2284041).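 Also: shift is response with S9 minus without S9 so positive means metabolism raised ER signal.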 An outline of the steps: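 Chemicals (0.002–200 uM, 10 points) pre-incubated 2 h with alginate-encapsulated induced male Sprague Dawley rat liver S9 or S9-free, then medium applied 24 h to VM7Luc4E2 cells; luciferase. Endpoint is per-concentration difference, S9-positive minus negative.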

A short description of experiment [12]: CCTE_Shafer_MEA_dev_firing_rate_mean: CCTE's Neural Network Formation Assay for Mean Firing Rate, Shafer Lab (AID 2284031).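 As to AC50: curve fitted for loss of firing so AC50 reflects decreased mean firing rate.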 Put shortly:
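Steps: seed rat cortical cells (1.5 x 10^5/well) with laminin on PEI-coated MEA; dose day 0; record DIV 5/7/9/12, full media and compound exchange after DIV 5 and 9 recordings; compute well-mean firing rate AUC.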

A short description of experiment [13]: CCTE_Deisenroth_AIME_384WELL_CTox_Active: Cytotoxicity Assessment (CTOX) in CCTE's 384-well Estrogen Receptor Transactivation Assay with AIME metabolic competence (metabolism positive), Deisenroth Lab (AID 2284037; active = hit-call score of the fitted dose curve at least 0.9, where 1 is the maximum;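 also: chemicals first conditioned 2 h by alginate-bound induced rat liver S9 before cells; activity means signal loss indicating cell death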). An outline of the steps:
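Chemicals pre-incubated 2 hours with alginate-immobilised phenobarbital/beta-naphthoflavone-induced male Sprague Dawley rat liver S9, then conditioned medium applied 24 hour to VM7Luc4E2 cells. Viability by fluorogenic protease substrate; 10-point series 0.002 - 200 uM.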

Experiment [14] in a line: CCTE_Shafer_MEA_dev_active_electrodes_number: CCTE's Neural Network Formation Assay for Number of Active Electrodes, Shafer Lab (AID 2284040; active = hit-call score of the fitted dose curve at least 0.9, where 1 is the maximum;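 also: potency for loss of active electrodes versus DMSO so lower counts are hits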). Put shortly:
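Counts electrodes per well firing at least 5 spikes/min, recorded on days 5, 7, 9 and 12 in rat cortical cultures dosed continuously from plating (treatment refreshed DIV 5, 9). Value is the area under the curve over recordings, fitted downward relative to DMSO.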

A short description of experiment [15]: CCTE_Shafer_MEA_dev_burst_rate: CCTE's Neural Network Formation Assay for Burst Rate, Shafer Lab (AID 2284042).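 As to AC50: potency for loss of burst rate below DMSO control.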 An outline of the steps: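 Exposure ran continuously over 12 days of network development in rat cortical cultures, with compound refreshed during full media changes on DIV 5 and 9. Single-electrode bursts per recording time, well-mean over active electrodes, trapezoidal AUC across days 5–12, fitted downward relative to DMSO.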

A short description of experiment [16]: CCTE_Shafer_MEA_dev_bursting_electrodes_number: CCTE's Neural Network Formation Assay for Number of Bursting Electrodes, Shafer Lab (AID 2284043; active = hit-call score of the fitted dose curve at least 0.9, where 1 is the maximum;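 also: potency is for loss of bursting electrodes relative to DMSO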). Put shortly:
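Rat cortical primary neurons, 48-well MEA, 16 electrodes/well; dosing DIV 0–12, re-dosed with full media change DIV 5, 9. Recordings DIV 5/7/9/12, AxIS adaptive spike detector; bursting electrode = ≥1 burst/2 min. AUC across days; loss of signal vs DMSO.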

Experiment [17] in a line: CCTE_Shafer_MEA_dev_per_burst_interspike_interval: CCTE's Neural Network Formation Assay for Burst Interspike Interval, Shafer Lab (AID 2284044).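 Also: potency for a decrease of within-burst interspike interval below DMSO level.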 Put shortly:
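Readout is the average time between spikes inside single-electrode bursts, taken as a well mean across bursting electrodes. Cortical neurons from rat developed networks on MEA plates under continuous 12-day exposure; recordings on days 5, 7, 9 and 12 were integrated by trapezoidal AUC.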

Experiment [18] can be described thus: CCTE_Shafer_MEA_dev_burst_duration_mean: CCTE's Neural Network Formation Assay for Mean Burst Duration, Shafer Lab (AID 2284045).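 As to AC50: curve fitted for loss meaning shorter burst duration than DMSO.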 Put shortly: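 Rat cortical cultures, 1.5 x 10^5 cells/well with laminin drop; continuous dosing days 0–12, media plus treatment refreshed DIV 5, 9. AxIS adaptive spike detection; mean single-electrode burst duration, AUC over four recordings, negative direction vs DMSO.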

Experiment [19] in a line: CCTE_Shafer_MEA_dev_interburst_interval_mean: CCTE's Neural Network Formation Assay for Mean Interburst Interval, Shafer Lab (AID 2284046).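 Also: curve fitted for decrease in interburst interval relative to DMSO.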 Put shortly: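 Primary rat cortical neurons on PEI-coated 48-well MEA plates (laminin added with cells at plating) (16 electrodes/well), exposed from plating day 0 with renewal at DIV 5 and 9. Mean inter-burst interval averaged over bursting electrodes, AUC across days 5, 7, 9, 12; DMSO baseline.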

The nature of experiment [20]: CCTE_Deisenroth_AIME_96WELL_CTox_Inactive: Cytotoxicity Assessment (CTOX) in CCTE's 96-well Estrogen Receptor Transactivation Assay without AIME metabolic competence (metabolism negative), Deisenroth Lab (AID 2284029; active = hit-call score of the fitted dose curve at least 0.9, where 1 is the maximum). An outline of the steps: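 Metabolism-negative mode: alginate-water lids without rat S9, 2 h pre-incubation of 10-point series (0.002 - 200 uM). Conditioned medium on VM7Luc4E2 cells 24 h; loss of fluorescent live-cell protease signal marks cytotoxicity.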

Values joined by “and” are separate entries in the source; they are usually repeats but may differ in a detail not shown here. Equal entries are not always repeated. Records with an inconclusive call do not appear. Some structures have more than one record in an assay (separate samples or runs), and their calls can disagree. Active and inactive are the calls of the source. The calls were made as follows, unless noted: active = hit-call score of the fitted dose curve at least 0.9, where 1 is the maximum; inactive = score below 0.9.

The AC50 is the midpoint of the concentration-response curve, whichever way the signal moves.

Sequence of Estrogen receptor (Homo sapiens) (P03372 whole entry, looked up): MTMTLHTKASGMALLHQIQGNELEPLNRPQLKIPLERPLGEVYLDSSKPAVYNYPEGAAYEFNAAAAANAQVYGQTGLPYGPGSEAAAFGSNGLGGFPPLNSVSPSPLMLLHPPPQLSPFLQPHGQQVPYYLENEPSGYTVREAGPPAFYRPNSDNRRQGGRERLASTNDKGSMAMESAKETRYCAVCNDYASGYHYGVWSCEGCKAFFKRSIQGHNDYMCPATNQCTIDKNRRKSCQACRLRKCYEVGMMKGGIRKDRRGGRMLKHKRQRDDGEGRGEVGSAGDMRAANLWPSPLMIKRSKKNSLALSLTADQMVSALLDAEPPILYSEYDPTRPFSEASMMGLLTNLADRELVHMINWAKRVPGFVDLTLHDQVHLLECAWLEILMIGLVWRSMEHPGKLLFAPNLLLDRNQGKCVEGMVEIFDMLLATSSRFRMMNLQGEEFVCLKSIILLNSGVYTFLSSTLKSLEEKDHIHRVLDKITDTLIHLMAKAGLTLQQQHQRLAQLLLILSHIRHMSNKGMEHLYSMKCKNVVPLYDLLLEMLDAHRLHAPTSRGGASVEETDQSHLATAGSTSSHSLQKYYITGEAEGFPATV

With `Cc1cc(CCN2CCN(c3nsc4ccccc34)CC2)cc2c1NC(=O)CC2(C)C`, the AC50 in experiment [1] was 32.4 µM (active); in experiment [4], 33.4 µM (active). For the same compound, the result in experiment [2] and in experiment [3] was inactive.
Consider `CCC(=C(c1ccc(O)cc1)c1ccc(OCCN(C)C)cc1)c1ccccc1`, for which the outcome in experiment [1], in experiment [2] and in experiment [3] was inactive. For the same compound, the AC50 in [4] is 20.9 µM (active).
In the case of `CN1CCN(c2ccccc2/C=C2\SCCN(c3ccc(Cl)c(Cl)c3)C2=O)CC1`, the call in [1], in [2] and in experiment [3] was inactive. For the same compound, in experiment [4], the AC50 was 34 µM (active).
For the compound `O=C(/C=C/c1ccc(O)cc1)CC(=O)/C=C/c1ccc(O)cc1`, the AC50 is 31.4 µM (active) in [5] and 43.2 µM (active) in [6]. For the same compound, the result in experiment [7] was inactive.
For the compound `NC(=O)N(O)[C@@H]1C=C[C@H](Oc2cccc(Oc3ccc(F)cc3)c2)C1`, the result in experiment [1], in experiment [2] and in experiment [3] was inactive. Moreover, in [4], the AC50 was 10 µM (active).
Consider `CC(C)CCCCCCOC(=O)CCCCC(=O)OCCCCCCC(C)C`, for which the compound was called inactive in [1], in [2], in [3] and in experiment [4].
`CCCCCCCCCCCCCCCS(=O)(=O)Oc1ccccc1`: the call in [1], in experiment [2], in [3], in experiment [4], in experiment [10] and in experiment [11] was inactive. Further, the half-maximal activity concentration (AC50) in experiment [8] was 19.5 µM (active); in [9], 9.6 µM (active).
On to `CC#C[C@]1(O)CC[C@H]2[C@@H]3CCC4=CC(=O)CCC4=C3[C@@H](c3ccc(N(C)C)cc3)C[C@@]21C`, for which the AC50 in [1] was 7.54 µM (active); in [2], 16.2 µM (active); in experiment [4] it was 16.2 µM (active) and 7.18 µM (active); in experiment [12] it was 8.04 µM (active); in experiment [14], 4.73 µM (active) and 17.8 µM (active); in [15], 5.1 µM (active). Besides, the AC50 was 2.8 µM (active) and 15 µM (active) in experiment [16]; 4.01 µM (active) and 5.66 µM (active) in experiment [17]; 2.98 µM (active) in experiment [18]; 2.69 µM (active) in [19]. The call in experiment [1], in experiment [2], in [3], in [8], in experiment [12] and in experiment [13] was inactive. The call in [9], in experiment [10], in experiment [11], in experiment [15], in experiment [18] and in [19] was inactive.
Regarding `CCCCC(CC)COC(=O)CCCCC(=O)OCC(CC)CCCC` (configuration not stated), the outcome in experiment [5], in [6], in [7] and in [20] was inactive.
For the compound `CCc1ccc(CCOc2ccc(CC3SC(=O)NC3=O)cc2)nc1` (configuration not stated), the compound was classed as inactive in [1], in experiment [2], in [3] and in experiment [4].
For `CCCCCCCCCCCCc1ccccc1S(=O)(=O)O`, the call in [1], in [2] and in [3] was inactive. The AC50 in experiment [4] is 33.1 µM (active).
In the case of `CCCCCCCCCCCCN1CCCC1=O`, the compound was classed as inactive in experiment [1], in [2], in [3], in experiment [4] and in experiment [11]. The AC50 was 100 µM (active) in experiment [13] and 57.1 µM (active) in experiment [10].

These data come from PubChem BioAssay (EPA / NIEHS).
